# According to paper PMC7862700, “An all-to-all approach to the identification of sequence-specific readers for epigenetic DNA modifications on cytosine”:
# Tests used:
# Assay in all cases: DAPPL (digital affinity profiling via proximity ligation, sequencing); 10 mM Tris-HCl pH 7.5, 50 mM NaCl, 1 mM DTT, 4% glycerol, room temperature, 30 min; GST-TFs on glutathione beads, 16-mer random dsDNA library, 0.1% formaldehyde crosslink after washing; high values mean tight binding
# Conditions in all cases: protein: recombinant; tags: N-terminal GST; dsDNA, one strand shown
# ELK1 = target: T1, ELK1 (Homo sapiens, UniProt P19419 1-428)
# T1 sequence: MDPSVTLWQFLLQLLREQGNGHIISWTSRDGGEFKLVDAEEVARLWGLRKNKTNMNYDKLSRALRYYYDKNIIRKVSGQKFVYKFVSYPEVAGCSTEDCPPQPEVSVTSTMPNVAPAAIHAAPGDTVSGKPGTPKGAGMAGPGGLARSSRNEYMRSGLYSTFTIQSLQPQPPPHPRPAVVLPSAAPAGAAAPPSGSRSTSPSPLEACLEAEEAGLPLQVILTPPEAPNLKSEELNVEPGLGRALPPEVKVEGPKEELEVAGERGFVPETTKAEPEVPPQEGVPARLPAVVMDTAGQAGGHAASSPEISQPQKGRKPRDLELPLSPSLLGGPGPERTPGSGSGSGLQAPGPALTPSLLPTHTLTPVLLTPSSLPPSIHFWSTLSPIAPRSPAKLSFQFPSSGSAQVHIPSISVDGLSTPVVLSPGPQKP
# Method in brief: (§1)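 Binding signal is each hexamer's read frequency for a factor divided by its frequency in the tag-only sample. The factors were GST-fused human transcription factors from yeast, captured on glutathione beads, DNA-barcoded and pooled with that sample. Pools were incubated with 200 nmole of a random double-stranded 16-mer DNA library in Tris/NaCl/DTT/glycerol buffer at room temperature for 30 min, then washed, crosslinked with 0.1% formaldehyde, proximity-ligated with BsaI/T4 ligase (1 h, 37 °C), PCR-amplified and sequenced on an Illumina NextSeq500.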
# ERG = target: T2, ERG (Homo sapiens, UniProt P11308 1-479)
# T2 sequence: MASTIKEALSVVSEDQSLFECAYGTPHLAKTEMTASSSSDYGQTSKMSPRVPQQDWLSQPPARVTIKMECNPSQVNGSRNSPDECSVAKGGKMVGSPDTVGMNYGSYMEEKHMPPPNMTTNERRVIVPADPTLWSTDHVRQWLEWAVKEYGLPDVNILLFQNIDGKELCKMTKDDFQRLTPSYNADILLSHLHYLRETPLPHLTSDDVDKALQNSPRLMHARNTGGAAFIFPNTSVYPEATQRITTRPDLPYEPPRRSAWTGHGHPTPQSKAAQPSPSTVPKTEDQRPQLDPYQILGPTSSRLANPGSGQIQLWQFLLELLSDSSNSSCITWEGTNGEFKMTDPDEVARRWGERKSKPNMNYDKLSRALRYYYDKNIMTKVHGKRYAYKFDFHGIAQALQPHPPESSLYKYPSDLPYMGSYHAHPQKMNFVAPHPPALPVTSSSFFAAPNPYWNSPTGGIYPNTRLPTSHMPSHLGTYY
# Method in brief: as §1
# ELF1 = ELF1 (Homo sapiens, UniProt P32519 1-619)
# ELF1, sequence (P32519 whole entry): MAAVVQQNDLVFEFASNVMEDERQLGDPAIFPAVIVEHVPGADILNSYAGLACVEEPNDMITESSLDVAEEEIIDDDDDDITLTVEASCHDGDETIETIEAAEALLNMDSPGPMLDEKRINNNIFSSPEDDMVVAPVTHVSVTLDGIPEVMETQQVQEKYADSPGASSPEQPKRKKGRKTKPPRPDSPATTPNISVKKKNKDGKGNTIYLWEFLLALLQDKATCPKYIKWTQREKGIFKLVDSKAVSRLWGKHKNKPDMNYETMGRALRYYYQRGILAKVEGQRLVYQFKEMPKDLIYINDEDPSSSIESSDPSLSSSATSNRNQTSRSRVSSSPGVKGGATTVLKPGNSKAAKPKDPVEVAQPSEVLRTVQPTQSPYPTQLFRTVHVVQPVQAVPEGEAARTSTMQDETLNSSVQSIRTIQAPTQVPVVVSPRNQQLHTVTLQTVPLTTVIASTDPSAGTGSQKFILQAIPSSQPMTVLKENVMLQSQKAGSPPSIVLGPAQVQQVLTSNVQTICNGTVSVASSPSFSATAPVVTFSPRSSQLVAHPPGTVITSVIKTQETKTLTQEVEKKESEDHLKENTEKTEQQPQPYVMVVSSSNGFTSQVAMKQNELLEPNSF
# Method in brief: as §1
# SPIB = SPIB (Homo sapiens, UniProt Q01892 1-262)
# SPIB, sequence (Q01892 whole entry): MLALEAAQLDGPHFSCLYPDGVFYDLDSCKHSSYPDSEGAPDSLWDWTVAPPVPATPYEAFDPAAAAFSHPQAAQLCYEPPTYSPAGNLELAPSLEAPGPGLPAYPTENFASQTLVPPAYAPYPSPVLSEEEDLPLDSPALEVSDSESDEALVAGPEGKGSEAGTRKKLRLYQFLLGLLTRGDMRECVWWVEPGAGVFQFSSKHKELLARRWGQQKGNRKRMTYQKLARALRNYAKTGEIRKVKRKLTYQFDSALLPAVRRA
# Method in brief: as §1
# ETV5 = ETV5 (Homo sapiens, UniProt P41161 1-510)
# ETV5, sequence (P41161 whole entry): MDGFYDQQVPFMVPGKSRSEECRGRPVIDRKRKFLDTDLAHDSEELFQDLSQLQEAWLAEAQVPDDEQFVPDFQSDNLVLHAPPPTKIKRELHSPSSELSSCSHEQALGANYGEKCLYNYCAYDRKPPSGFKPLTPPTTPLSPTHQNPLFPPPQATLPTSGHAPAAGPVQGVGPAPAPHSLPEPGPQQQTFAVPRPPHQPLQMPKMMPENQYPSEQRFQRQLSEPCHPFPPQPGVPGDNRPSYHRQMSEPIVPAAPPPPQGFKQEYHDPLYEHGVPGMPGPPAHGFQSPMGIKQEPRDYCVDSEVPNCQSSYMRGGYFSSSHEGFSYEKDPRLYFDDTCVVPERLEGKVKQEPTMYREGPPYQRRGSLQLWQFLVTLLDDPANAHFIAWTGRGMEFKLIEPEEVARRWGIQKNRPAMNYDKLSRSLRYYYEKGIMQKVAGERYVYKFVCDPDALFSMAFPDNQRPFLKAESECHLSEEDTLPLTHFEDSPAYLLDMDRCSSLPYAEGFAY
# Method in brief: as §1
# ELK4 = target: T3, ELK4 (Homo sapiens, UniProt P28324-2 1-405)
# T3 sequence: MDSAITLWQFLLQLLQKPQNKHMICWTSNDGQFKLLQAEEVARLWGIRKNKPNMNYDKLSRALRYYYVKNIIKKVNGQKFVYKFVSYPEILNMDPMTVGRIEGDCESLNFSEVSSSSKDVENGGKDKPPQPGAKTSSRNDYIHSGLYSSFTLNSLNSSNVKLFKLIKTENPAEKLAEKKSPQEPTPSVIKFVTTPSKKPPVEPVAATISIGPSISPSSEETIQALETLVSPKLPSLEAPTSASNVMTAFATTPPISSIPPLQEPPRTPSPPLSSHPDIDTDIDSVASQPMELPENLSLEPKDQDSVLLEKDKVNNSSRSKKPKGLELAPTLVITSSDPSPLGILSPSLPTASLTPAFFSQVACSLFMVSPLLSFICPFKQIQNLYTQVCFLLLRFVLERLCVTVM
# Method in brief: as §1
# ETV1 = ETV1 (Homo sapiens, UniProt P50549 1-477)
# ETV1, sequence (P50549 whole entry): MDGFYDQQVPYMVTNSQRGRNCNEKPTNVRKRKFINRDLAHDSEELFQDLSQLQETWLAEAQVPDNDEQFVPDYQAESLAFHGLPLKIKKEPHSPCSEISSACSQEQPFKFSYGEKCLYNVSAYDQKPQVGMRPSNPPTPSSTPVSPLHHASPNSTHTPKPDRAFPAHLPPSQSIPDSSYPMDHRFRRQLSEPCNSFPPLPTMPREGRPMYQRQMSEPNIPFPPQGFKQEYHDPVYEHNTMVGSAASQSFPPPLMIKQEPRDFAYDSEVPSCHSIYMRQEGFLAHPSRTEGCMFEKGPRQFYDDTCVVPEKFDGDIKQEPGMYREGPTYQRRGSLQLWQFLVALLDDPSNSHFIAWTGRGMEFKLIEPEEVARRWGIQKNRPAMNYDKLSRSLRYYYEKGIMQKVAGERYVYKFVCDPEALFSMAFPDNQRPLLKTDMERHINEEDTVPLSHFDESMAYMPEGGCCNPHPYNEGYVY
# Method in brief: as §1
# ERF = target: T4, ERF (Homo sapiens, UniProt P50548 1-548)
# T4 sequence: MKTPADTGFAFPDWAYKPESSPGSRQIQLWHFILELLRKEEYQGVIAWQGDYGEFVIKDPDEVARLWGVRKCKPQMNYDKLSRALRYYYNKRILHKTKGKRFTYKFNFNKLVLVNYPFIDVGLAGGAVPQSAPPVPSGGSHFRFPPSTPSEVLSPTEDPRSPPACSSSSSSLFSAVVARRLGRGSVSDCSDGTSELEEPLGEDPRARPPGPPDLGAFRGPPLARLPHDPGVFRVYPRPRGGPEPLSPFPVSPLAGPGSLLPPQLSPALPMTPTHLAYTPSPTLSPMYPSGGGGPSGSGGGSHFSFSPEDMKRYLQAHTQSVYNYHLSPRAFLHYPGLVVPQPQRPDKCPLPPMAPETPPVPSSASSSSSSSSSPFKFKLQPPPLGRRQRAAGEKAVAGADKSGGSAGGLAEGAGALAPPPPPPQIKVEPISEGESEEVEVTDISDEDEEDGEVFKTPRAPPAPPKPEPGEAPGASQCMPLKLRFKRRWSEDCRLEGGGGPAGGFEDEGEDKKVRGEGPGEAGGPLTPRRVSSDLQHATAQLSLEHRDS
# Method in brief: as §1
# ETV3L = target: T5, ETV3L (Homo sapiens, UniProt Q6ZN32 1-361)
# T5 sequence: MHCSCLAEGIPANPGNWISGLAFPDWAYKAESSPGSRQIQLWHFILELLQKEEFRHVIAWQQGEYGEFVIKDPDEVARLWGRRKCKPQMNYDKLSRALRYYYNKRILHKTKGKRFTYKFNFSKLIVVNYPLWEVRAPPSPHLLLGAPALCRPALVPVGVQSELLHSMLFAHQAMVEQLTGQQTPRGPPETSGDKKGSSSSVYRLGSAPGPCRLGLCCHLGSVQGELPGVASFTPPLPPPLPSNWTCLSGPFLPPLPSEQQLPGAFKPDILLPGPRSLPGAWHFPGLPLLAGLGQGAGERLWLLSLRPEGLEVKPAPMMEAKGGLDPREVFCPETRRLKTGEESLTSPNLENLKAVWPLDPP
# Method in brief: as §1
# ETV7 = target: T6, ETV7 (Homo sapiens, UniProt Q9Y603 1-341)
# T6 sequence: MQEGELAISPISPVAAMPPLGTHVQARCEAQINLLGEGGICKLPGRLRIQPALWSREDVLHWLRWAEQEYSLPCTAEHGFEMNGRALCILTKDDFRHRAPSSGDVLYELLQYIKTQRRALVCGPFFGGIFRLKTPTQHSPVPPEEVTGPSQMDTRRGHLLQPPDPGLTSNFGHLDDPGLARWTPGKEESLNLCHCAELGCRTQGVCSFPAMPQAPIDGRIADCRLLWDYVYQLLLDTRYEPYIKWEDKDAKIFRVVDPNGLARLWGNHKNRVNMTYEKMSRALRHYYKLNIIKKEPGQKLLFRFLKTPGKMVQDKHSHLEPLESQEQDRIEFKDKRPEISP
# Method in brief: as §1
sequence,measurement,setting,value
GGTGGT,binding signal,ELK1,"1.03 fold enrichment (6-mer frequency, TF over GST control)"
same,binding signal,ERG,"1.12 fold enrichment (6-mer frequency, TF over GST control)"
same,binding signal,ELF1,"1.01 fold enrichment (6-mer frequency, TF over GST control)"
same,binding signal,SPIB,"1.02 fold enrichment (6-mer frequency, TF over GST control)"
same,binding signal,ETV5,"1.04 fold enrichment (6-mer frequency, TF over GST control)"
same,binding signal,ELK4,"1.08 fold enrichment (6-mer frequency, TF over GST control)"
same,binding signal,ETV1,"1 fold enrichment (6-mer frequency, TF over GST control)"
same,binding signal,ERF,"1.07 fold enrichment (6-mer frequency, TF over GST control)"
same,binding signal,ETV3L,"1.05 fold enrichment (6-mer frequency, TF over GST control)"
same,binding signal,ETV7,"1 fold enrichment (6-mer frequency, TF over GST control)"
